# In the library only some 2% were active in any assay of this set; here they are far more common.
# TRb SRC2 PPI: TRbeta-SRC2 interaction inhibition. P10828. TRbeta-SRC2 peptide binding, fluorescence polarization; receptor liganded with 1 µM T3. Potency, µM (titrated, usually from 106 µM), without a hit: top-dose activity change, negative = inhibition, most hits filed as inhibitors. 280,000 compounds, 0.065% hits;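 further: potency means the concentration at half of the fitted maximal effect; plate controls were bound peptide for no effect and peptide without receptor for full effect; nearly all actives have a fitted effect of over 50% in size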
# Target sequence (P10828 whole entry, looked up): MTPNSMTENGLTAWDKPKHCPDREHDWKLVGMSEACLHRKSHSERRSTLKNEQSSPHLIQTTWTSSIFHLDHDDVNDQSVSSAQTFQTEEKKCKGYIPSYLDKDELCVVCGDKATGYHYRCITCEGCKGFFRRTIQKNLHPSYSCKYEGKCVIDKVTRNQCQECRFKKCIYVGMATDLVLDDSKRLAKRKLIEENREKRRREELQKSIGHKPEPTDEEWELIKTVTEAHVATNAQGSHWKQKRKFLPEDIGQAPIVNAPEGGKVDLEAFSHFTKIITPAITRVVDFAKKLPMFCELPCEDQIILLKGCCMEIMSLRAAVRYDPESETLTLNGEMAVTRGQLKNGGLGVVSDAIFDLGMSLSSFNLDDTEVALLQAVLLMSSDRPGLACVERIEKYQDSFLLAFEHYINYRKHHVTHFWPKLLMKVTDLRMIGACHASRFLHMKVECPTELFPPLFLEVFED
#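 Fluorescence polarization of 20 nM Texas Red SRC2 peptide (20-aa NR interaction domain) bound to 0.6 uM human TRb ligand-binding domain, with 1 uM T3, after 5 hr at ambient temperature; inhibition seen as decreased polarization.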
# HttQ103 aggreg: mutant huntingtin aggregation inhibition; Potency, µM (doses to about 46.1 µM), for the others: at the top dose activity change, negative = inhibition, usual class: inhibitors; 220,000 compounds, 1.1% hits; PC12 HttQ103-GFP aggregates, Acumen cytometry, 40 h; further: potency means the concentration at half of the fitted maximal effect; on the % scale 0 is the no-effect control and ±100 the full control effect; nearly all actives have a fitted effect of over 60% in size
#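 Ecdysone-promoter PC12 model expressing HTT exon 1 Q103 fused to GFP, induced by tebufenozide at 100 nM final. Compounds titrated; aggregates sized 1–25 µm scored on a 488 nm laser cytometer.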
# TexasRed fluor: alters Texas Red total fluorescence, flagging assay interference | TRb/SRC2 Texas Red total fluorescence interference | Potency, µM (doses to about 106 µM), without a hit: top-dose fluorescence change, negative = quenching | 280,000 compounds, 0.29% hits | AID 1479; active means well fitted curve in either direction with a large enough effect; inconclusive means small, poorly fitted or top-dose-only effect; further: potency means the concentration at half of the fitted maximal effect; on the % scale 0 is the no-effect control and ±100 the full control effect
#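 Human TRβ ligand-binding domain (0.6 uM) and Texas Red SRC2 peptide (20 nM) in Tris buffer with 1 uM T3 and 5% DMSO were incubated with pinned compound for 5 hr at ambient temperature. Total fluorescence was computed as S + 2P (555/632 nm).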
# KDM4E inh: JMJD2E (human) inhibition; Potency, µM (titrated, usually from 57.1 µM), for the others: top-dose activity change, negative = inhibition, actives largely listed as inhibitors; B2RXH2; 230,000 compounds, 1.6% hits; JMJD2E catalytic domain, FDH-coupled NADH fluorescence (FDH is formaldehyde dehydrogenase);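 further: potency means the concentration at half of the fitted maximal effect; 0% = wells with enzyme and -100% = buffer wells without enzyme; nearly all actives have a fitted effect of over 50% in size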
# Target sequence (B2RXH2 1-337 limits assumed): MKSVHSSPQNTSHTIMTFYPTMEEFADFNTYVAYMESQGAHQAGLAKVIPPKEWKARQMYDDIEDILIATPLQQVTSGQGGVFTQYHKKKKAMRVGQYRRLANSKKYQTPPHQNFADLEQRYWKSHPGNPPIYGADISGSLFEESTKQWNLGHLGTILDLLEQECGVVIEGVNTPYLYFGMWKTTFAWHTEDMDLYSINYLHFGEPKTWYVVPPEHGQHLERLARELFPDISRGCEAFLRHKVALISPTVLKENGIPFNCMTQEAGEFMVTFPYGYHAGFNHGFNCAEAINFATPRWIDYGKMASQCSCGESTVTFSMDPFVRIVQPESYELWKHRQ
# FBPA coupling cs: coupling enzyme interference in Giardia aldolase counter-screen. 290,000 compounds, 0.67% hits. coupling enzyme system counterscreen, AmpLite Red fluorescence. activity change, negative = inhibition, % at 58.2 µM, hits read low. AID 2472; in the data active means activity change below about -30%; further: on the % scale 0 is the no-effect control and ±100 the full control effect
#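 Counterscreen lacking aldolase: glyceraldehyde-3-phosphate coupling-enzyme reagent preincubated 10 min at RT with compound (at 57.5 uM final), then substrate/coupling system with AmpLite Red added; fluorescence read at 525/598 nm after 20 min RT.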
# HTT ATP protect: Huntington cell model cytoprotection by ATP luminescence; PC12 HTT-Q103 induced, cytoprotection, ATP luminescence, 40 h; Potency, µM (doses to about 56.4 µM), without a hit: cytoprotection (ATP increase), hits mostly activators; 230,000 compounds, 0.14% hits; AID 1471; further: potency means the concentration at half of the fitted maximal effect; % of control where 0% means no effect; nearly all actives have a fitted effect of over 45% in size
#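 Rat PC12, Q103 Htt exon1-GFP fusion, ecdysone promoter; tebufenozide inducer 100 nM final; compound titration; qHTS, 1500 cells/well; ATPlite luminescent read.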
# * = called active by the depositor; ? = inconclusive; · = not tested or not shown; [ ] = remark or other dose. Unless noted, the call rests on the fitted dose curve; in most records, active means well fitted curve in the direction sought with a large enough effect; inconclusive means small, poorly fitted or top-dose-only effect, or another doubt; inactive means no such curve, though single readings can be large; an effect the other way counts as inactive or inconclusive.
SMILES,TRb SRC2 PPI,HttQ103 aggreg,TexasRed fluor,KDM4E inh,FBPA coupling cs,HTT ATP protect
CC1(C)CC(N)CC(C)(CN)C1 (centres undefined),-2.3%[201 µM],·,-1.5%[201 µM],·,·,·
Cc1cc(C)c(NC(=S)NCC2CCN(C(C)c3ccccc3)C2)c(C)c1 (centres undefined),-2.2%,1.7%,0.3%,-3.1%,-48.9*,-18.5%
ClC1=C(Cl)C(Cl)(Cl)C(Cl)=C1Cl,0.2%[201 µM],·,-0.4%[201 µM],·,·,-9.4%
CC(=O)N1c2ccc(S(=O)(=O)Nc3ccc(C)c(Cl)c3)cc2CC1C (centres undefined),-15.3%,·,15.8µM*[quencher],·,·,·
Fc1cccc(NC(=S)NCCc2ccccc2)c1,-7.9%,-18.4%,-1.6%,1.7%,-1.1,7.8%[10 µM]
COc1ccc2c(Cl)c(C(=O)N/N=C/c3ccc4c(c3)OCO4)sc2c1,-12.0%,-4.3%,0.1%,?,5.5,-52.8%
Nc1ncc(S(=O)(=O)N2CCN(c3ccccc3)CC2)cn1,-19.3%,·,0.0056µM*[quencher],·,·,·
COc1ccccc1CNC(=O)CCn1c(=O)c2ccccc2n(CC(=O)Nc2ccc(C)cc2Cl)c1=O,-6.5%,·,6.3%,·,·,·
O=C(Nc1ccc(OC(F)F)c(Cl)c1)c1cccc(OC(F)F)c1,12.2%,3.98µM*,-0.1%,2.5%,4.3,-90.2%
CC1=CC(=O)C=C(C)C1=NOc1ccccc1[N+](=O)[O-],-5.4%,-5.1%,0.4%,-2.6%,-36.6*,·
Cc1ccc(C(=O)CC(=O)c2ccccc2C)c(O)c1,·,·,·,·,0.5,·
CCCN(CCC)S(=O)(=O)c1ccc(C(=O)Nc2nnc(-c3cccc(OC)c3)o2)cc1,-6.4%,10µM*,-2.2%,-8.0%,9.9,·
CCNc1nc2c(c(=O)[nH]c(=O)n2C)n1CC(C)C,-7.9%,6.9%,-6.4%,-1.1%,-1.3,-10.0%
Cc1ccc(-n2[nH]c(C)c(/C=N/NC(=O)c3ccc([N+](=O)[O-])cc3)c2=O)c(C)c1,5.9%,12.6µM*,-0.5%,?,0.2,-134.3%
O=C(Nc1ccc(N2CCCCC2)c(Cl)c1)c1ccc(N2CCOCC2)c([N+](=O)[O-])c1,-15.4%[53 µM],11.2µM*,-4.3%[53 µM],-1.7%,-4.5,-32.6%
CCOc1ccc(-n2c(SCc3ccc(C(=O)OC)o3)nc3c([nH]c4ccccc43)c2=O)cc1,0.0%,·,1.2%,·,·,·
CCOC(=O)C1=C(CN2CCN(c3ccc(OC)cc3)CC2)NC(=O)NC1c1ccc(Cl)cc1 (centres undefined),-3.3%,·,-1.3%,·,·,·
COc1ccc(OC)c(-c2nc3c(C)n[nH]c(=O)c3[nH]2)c1,-8.9%,12.6µM*,0.5%,?,-0.4,-24.1%[10 µM]
COc1cc(CN2CCN(S(=O)(=O)c3ccc(NC(C)=O)cc3)CC2)cc(OC)c1OC,-5.9%,·,-2.4%,·,·,·
C=CC[C@@H](C(=O)O)c1ccccc1,·,·,·,·,·,-13.1%[10 µM]
CCOc1cc(N2CCOCC2)c(OCC)cc1NC(=O)CSc1cccc[n+]1[O-],-8.7%,1.1%,1.2%,?,-33.3*,10.4%[10 µM]
CC1=C(n2nnc3ccccc32)C(c2ccccc2)C(C#N)=C(N)O1 (centres undefined),0.8%,10.6%,-3.0%,?,-42.2*,3.6%
Oc1cccc(NC(=S)Nc2ccc(SC(F)F)cc2)c1,-2.9%,-1.6%,-2.9%,0.1%,0.0,8.7%[10 µM]
O=C(COc1cccnc1[N+](=O)[O-])c1ccc(Cl)s1,-19.1%,1.9%[9.22 µM],-15.9%,14.1µM*,-29.7,-5.5%[10 µM]
COc1ccc(S(=O)(=O)/N=C2/C=CC(=O)C(C)=C2C)cc1,-6.8%,12.9%,-0.5%,-12.4%,-11.4,-29.4%
SMILES,TRb SRC2 PPI,HttQ103 aggreg,TexasRed fluor,KDM4E inh,FBPA coupling cs,HTT ATP protect
Cc1ccsc1C(=O)OCc1nc2ccccc2c(=O)[nH]1,8.8%,2.9%,1.0%,-11.6%,-34.6*,8.6%
Brc1ccc(C2C3=C(Nc4ncnn42)c2ccccc2OC3c2ccncc2)cc1 (centres undefined),-10.3%,10µM*,-0.5%,-19.6%,-14.2,-61.4%
CC(C)=CCC1=C(OCC(=O)O)C(=O)c2ccccc2C1=O,?,-16.2%[9.22 µM],-2.8%,14.1µM*,-45.3*,-28.2%[10 µM]
CCOC(=O)N1CCc2c(sc(NCc3cc(OC)ccc3OC)c2C(=O)Nc2cc(OC)ccc2OC)C1,-21.5%,·,398µM*[quencher],·,·,·
CC(C)(C)c1ccc2c(c1)C(=O)c1ccccc1C2=O,-1.6%,-24.2%,-5.9%,2.5%,5.7,0.5%[10 µM]
CN(C)CCCN(C(=O)CCOc1ccccc1)c1nc2c(F)cccc2s1,-7.1%,12.6µM*,-1.7%,2.1%,3.7,-176.2%
CCCC[n+]1ccn(-c2nc3ccccc3nc2[N-]S(=O)(=O)c2ccc(Cl)cc2)c1,-6.0%,-18.6%[9.22 µM],-1.6%,?,0.3,19.3%[10 µM]
O=C(OCCOCCOC(=O)c1ccccc1)c1ccccc1,9.8%[201 µM],·,3.5%[201 µM],·,·,·
CN(C(Cc1ccc(OS(=O)(=O)c2cccc3cnccc23)cc1)C(=O)N1CCN(c2ccccc2)CC1)S(=O)(=O)c1cccc2cnccc12 (centres undefined),0.5%,·,0.0%,·,·,-44.6%
CCN(c1ccccc1)S(=O)(=O)c1ccc(-c2cc(C)no2)s1,9.1%,·,0.5%,·,·,·
COc1ccc(-c2cc(C3C4C=CCC(C)C4C(=O)N3Cc3ccccc3)ccc2F)cc1OC (centres undefined),-8.2%,·,-0.1%,·,-1.1,·
COc1ccc2c(c1)[nH]c1c(=O)n(N)cnc12,-0.8%,-4.7%,-0.6%,-1.7%,-5.3,11.1%[10 µM]
Cc1cc(/C=N/n2cnnc2)c(C)n1-c1ccc(OCc2ccc(Cl)cc2)cc1,-2.3%,2.51µM*,-0.2%,?,-5.2,-63.0%
COc1ccc(-c2cnnc(CCCn3ccnc3-c3ccccc3)n2)cc1,0.6%[11.2 µM],·,0.8%[11.2 µM],·,1.0,-14.4%[10 µM]
NC(Cc1ccccc1)(C(=O)O)C(=O)O,·,·,·,·,·,7.6%[10 µM]
C[C@@H]1CC2(OC3C[C@@]4(C)C5=CC[C@H]6C(C)(C)C(O[C@@H]7OC[C@@H](O)[C@H](O)[C@H]7O)CC[C@@]67C[C@@]57CC[C@]4(C)C31)OC(O)C1(C)OC21 (some centres undefined),-1.5%,·,-1.4%,·,·,-3.0%
Cc1cc(Nc2cccc([N+](=O)[O-])c2)n2c(nc3ccccc32)c1C#N,5.5%,2.82µM*,3.6%,-24.1%,0.7,-1.7%[10 µM]
COc1cccc2c1OCC(C(=O)O)C2 (centres undefined),2.3%,8.8%[9.22 µM],0.1%,-3.3%,2.0,8.7%[10 µM]
COc1cccc2c(=S)c(CCC(C)=O)c(C)[nH]c12,-16.6%[53 µM],32.4%,2.82µM*[quencher],-6.3%,-1.3,-11.3%[1.9 µM]
O=C(Cc1cccs1)NCCSc1c(-c2ccc(Cl)cc2)[nH]c2ccccc12,0.6%,22.4µM*,-7.6%,?,-5.9,·
